Bioassay records as filed in PubChem.
Many of the other results were omitted from the sample, so hits are more common in it than they were.
DUX4 inh = DUX4-mediated transcription inhibition. actives 0.8% (n = 37,000). AID 1224904. 293T-iDUX4 ZSCAN4-Gaussia luciferase reporter, 24 h; stronger effect = lower value. activity change, negative = inhibition, % (concentration not given with the values);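 active means mean inhibition of at least 10% in the main channel, exceeding the control channel by a set limit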;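 further: 0% = median of neutral control wells and -100% = median of positive control wells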
* marks the source's active call; other numbers are inactive results; ! = not active in a repeat.

How did O=C(c1ccc(F)cc1)N1CC[C@@H]2[C@@H](CO)Nc3ccc(C#Cc4ccc(F)cc4)cc3[C@@H]21 do in these assays?
DUX4 inh: -52*

What do the screens show for `CCCNC(=O)N1CC2(CN(C(=O)C3CCC3)C2)c2c([nH]c3cc(OC)ccc23)[C@@H]1CO`?
DUX4 inh: 4

What do the screens show for `COc1ccc2c3c([nH]c2c1)[C@@H](CO)N(C(=O)c1cccc(F)c1)CC31CCN(C(C)=O)CC1`?
DUX4 inh: 10

Results for Cc1cccc(-c2ccc([C@H]3[C@H]4CN(CCC(F)(F)F)CCCCN4[C@H]3CO)cc2)c1 ?
DUX4 inh: -49*

How did O=C(C[C@@H]1C[C@H]2c3cc(NC(=O)Nc4ccc(C(F)(F)F)cc4)ccc3O[C@H]2[C@H](CO)O1)NCc1ccc(Cl)cc1 do in these assays?
DUX4 inh: -37*

How did COCC#Cc1ccc([C@@H]2[C@@H](CO)N3C(=O)CN(C(=O)Nc4cc(F)ccc4F)C[C@H]23)cc1 do in these assays?
DUX4 inh: 7

How did O=C(C[C@@H]1CC[C@@H]2[C@H](COC[C@@H](O)CN2C(=O)c2cnccn2)O1)NCc1ccccc1 do in these assays?
DUX4 inh: 1

How did Cc1ccccc1S(=O)(=O)N1[C@@H]2CNC[C@H]1C2c1ccc(-c2cccc(C#N)c2)cc1 (stereo partly specified) do in these assays?
DUX4 inh: -8

How did C[C@@H]1CN([C@H](C)CO)C(=O)c2cc(NC(=O)NC3CCCCC3)ccc2O[C@@H]1CN(C)Cc1ccc(C(=O)Nc2ccccc2N)cc1 do in these assays?
DUX4 inh: 1

How did C/C=C/c1ccc([C@H]2[C@@H](CO)N3CCCCN(C(=O)Nc4ccc(F)cc4)C[C@@H]23)cc1 do in these assays?
DUX4 inh: 15

Results for C[C@H](CO)N1C[C@H](C)[C@H](CN(C)C(=O)Nc2cccc3ccccc23)Oc2ncc(C#CCC3CCCC3)cc2C1=O ?
DUX4 inh: 4

What do the screens show for `COc1cccc(CN2CC3(C2)[C@H](c2ccccc2)[C@@H](CO)N3Cc2ccccc2OC)c1`?
DUX4 inh: -36*

What do the screens show for `Cc1ccccc1-c1ccc(C2[C@@H]3CN(S(=O)(=O)c4ccccc4C)C[C@H]2N3)cc1` (stereo partly specified)?
DUX4 inh: -36*!

What do the screens show for `COc1ccc2c3c(n(C)c2c1)[C@@H](CO)N(CC1CCOCC1)CC31CN(C(C)=O)C1`?
DUX4 inh: 15

What do the screens show for `COc1cccc(CN2CC3(CCN(C(C)=O)CC3)c3c(n(C)c4cc(OC)ccc34)[C@@H]2CO)c1`?
DUX4 inh: 4

Results for C[C@H](CO)N1C[C@H](C)[C@H](CN(C)Cc2ccc(Oc3ccccc3)cc2)OCc2ccccc2-c2c(n(C)c3ccccc23)C1=O ?
DUX4 inh: -1

How did COc1ccc2c3c(n(C)c2c1)[C@H](CO)N(S(C)(=O)=O)CC31CN(C(=O)C2CC2)C1 do in these assays?
DUX4 inh: 11

What do the screens show for `CC(=O)N1CC[C@@H]2[C@H]1c1cc(-c3cccc(F)c3)ccc1N(C)[C@@H]2CO`?
DUX4 inh: 6

How did COc1ccc(S(=O)(=O)N2CC[C@H]3[C@@H](CO)N(C)c4ccc(C5=CCCCC5)cc4[C@H]32)cc1 do in these assays?
DUX4 inh: 3

How did N#Cc1ccc(-c2ccc(C3[C@@H]4CN(C(=O)c5ccncc5)C[C@H]3N4)cc2)cc1 (stereo partly specified) do in these assays?
DUX4 inh: -6

What do the screens show for `COCC(=O)Nc1ccc2c(c1)C(=O)N(C)C[C@@H](OC)[C@@H](C)CN(C(C)=O)[C@H](C)CO2`?
DUX4 inh: 1

Results for C[C@H](CO)N1C[C@H](C)[C@@H](CN(C)C(=O)[C@H]2CCCN2C)OCc2ccccc2-c2c(n(C)c3ccccc23)C1=O ?
DUX4 inh: 17

How did O=S(=O)(c1ccc(F)cc1)N1CCCCN2[C@H](CO)[C@@H](c3ccc(C#CC4CC4)cc3)[C@@H]2C1 do in these assays?
DUX4 inh: -9

What do the screens show for `C[C@@H]1CN([C@@H](C)CO)C(=O)c2cc(NS(=O)(=O)c3cn(C)cn3)ccc2O[C@@H](C)CCCCO[C@@H]1CN(C)C(=O)Nc1cccc2ccccc12`?
DUX4 inh: 4

How did CS(=O)(=O)N1CCCCN2[C@H](CO)[C@@H](c3ccc(-c4cccc(C#N)c4)cc3)[C@H]2C1 do in these assays?
DUX4 inh: 3

What do the screens show for `CN1C(=O)c2cc(NC(=O)c3cccs3)ccc2OC[C@H]2O[C@H](CC(=O)O)CC[C@H]21`?
DUX4 inh: 1

What do the screens show for `C[C@@H]1CN([C@@H](C)CO)C(=O)c2c(c3ccccc3n2C)-c2ccccc2CO[C@@H]1CN(C)C(=O)c1ccncc1`?
DUX4 inh: 1

How did CN(C)C(=O)c1cccc(-c2ccc(C3[C@@H]4CN(Cc5ccccc5F)C[C@H]3N4)cc2)c1 (stereo partly specified) do in these assays?
DUX4 inh: -18*!

What do the screens show for `O=C(C1CCCC1)N1CC2(C1)[C@@H](c1ccccc1)[C@H](CO)N2Cc1ccccc1F`?
DUX4 inh: -7

What do the screens show for `O=S(=O)(c1cccc(F)c1)N1CC[C@H]2[C@H](CO)Nc3ccc(C#Cc4cccc(F)c4)cc3[C@H]21`?
DUX4 inh: -4

Results for COC(=O)C[C@@H]1CC[C@@H]2[C@H](COC[C@H](O)CN2C(=O)Nc2ccccc2OC)O1 ?
DUX4 inh: 2

Results for O=C(C[C@@H]1C[C@H]2c3cc(NC(=O)Nc4ccccc4F)ccc3O[C@H]2[C@H](CO)O1)NCc1cc(F)ccc1F ?
DUX4 inh: -52*

Results for COc1ccc2c3c([nH]c2c1)[C@@H](CO)N(Cc1ccccn1)CC31CCN(C(=O)c2ccccn2)CC1 ?
DUX4 inh: 1

Results for O=S(=O)(c1ccccc1)N1CCCCN2[C@H](CO)[C@@H](c3ccc(-c4ccccc4)cc3)[C@@H]2C1 ?
DUX4 inh: -5

Results for COc1ccccc1-c1ccc(C2[C@H]3CNC[C@@H]2N3Cc2nccs2)cc1 (stereo partly specified) ?
DUX4 inh: 14

How did CNC[C@H]1OCCCC[C@H](C)Oc2ccc(NC(=O)CCC(F)(F)F)cc2C(=O)N([C@@H](C)CO)C[C@H]1C do in these assays?
DUX4 inh: -5

Results for COc1ccc2c3c([nH]c2c1)[C@H](CO)N(C)CC31CCN(C(=O)NC(C)C)CC1 ?
DUX4 inh: 14

Results for O=C(CN1CCOCC1)NCC[C@@H]1CC[C@H](NC(=O)c2ccc3c(c2)OCO3)[C@@H](CO)O1 ?
DUX4 inh: 0

Results for O=C(O)[C@@H]1[C@@H](CO)[C@@H]2Cn3c(ccc(-c4ccc(F)cc4)c3=O)[C@@H]2N1C(=O)Nc1ccccc1 ?
DUX4 inh: 4

What do the screens show for `Cc1cccc(-c2ccc([C@H]3[C@H](CO)N4C(=O)CN(C(=O)c5cnccn5)C[C@@H]34)cc2)c1`?
DUX4 inh: 6

Results for COCC#Cc1ccc([C@@H]2[C@H]3CN(Cc4ccccc4F)CCCCN3[C@H]2CO)cc1 ?
DUX4 inh: 1

How did COc1ccc2c3c(n(C)c2c1)[C@H](CO)N(C(=O)CN(C)C)CC31CN(C(=O)C2CCC2)C1 do in these assays?
DUX4 inh: 10

What do the screens show for `CCCNC(=O)N1CCC2(CC1)CN(C(C)=O)[C@@H](CO)c1c2c2ccc(OC)cc2n1C`?
DUX4 inh: 7

How did O=C1NCCCOCc2cn(nn2)CC[C@H]1Cc1ccc(-c2ccccc2)cc1 do in these assays?
DUX4 inh: 2

Results for O=C(C1CCOCC1)N1C[C@@H]2N[C@H](C1)C2c1ccc(-c2cncnc2)cc1 (stereo partly specified) ?
DUX4 inh: 19

How did C[C@@H]1CC=CC[C@H](c2ccccc2)NC(=O)[C@@H](Cc2ccccc2)N(C)C(=O)c2ccccc2O1 (mixture of isomers) do in these assays?
DUX4 inh: 0

Results for O=S(=O)(c1ccccc1)N1CCCCN2[C@H](C1)[C@H](c1ccc(C#CC3CCCC3)cc1)[C@@H]2CO ?
DUX4 inh: -26*
